Among the data in PubChem BioAssay (NCI) are growth values, retold here.

Molecules are shown by their SMILES. Compounds without any hit were thinned out: in the full panel of roughly 83,000, 20% have a hit.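 Assay: single dose, 48 h. Readout: percent growth (0 = no net growth; negative = cell death). Active: <10.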 Unmarked numbers belong to inactive results. Active and inactive are the calls of the source.

What all share (test): NCI-60 one-dose screen, 48 h (100 = growth as untreated, 0 = no growth, -100 = all killed)
Settings in all cases: 10 µM unless noted

Assay [1] deals with SR leukemia.
Assay [2] concerns RPMI-8226 leukemia.
For assay [3], the system named is OVCAR-8 ovarian.
In assay [4] the test system is OVCAR-5 ovarian.
In assay [5] the test system is OVCAR-4 ovarian.
Assay [6] deals with SK-OV-3 ovarian.
The subject of assay [7] is IGROV1 ovarian.
The test system of assay [8] is OVCAR-3 ovarian.
The subject of assay [9] is HS 578T breast.
In assay [10] the test system is NCI/ADR-RES ovarian.
Assay [11] relates to T-47D breast.
For assay [12], the system named is BT-549 breast.
Assay [13] relates to MDA-MB-435 melanoma.
Assay [14] concerns SW-620 colon.
The test system of assay [15] is MCF7 breast.
The test system of assay [16] is HCT-116 colon.
The test system of assay [17] is HCC-2998 colon.
In assay [18] the test system is KM12 colon.

Consider `COc1cc(OC)cc(C(=O)Nc2cnc(Nc3ccc(N4CCOCC4)nc3)nc2Oc2ccc(C(F)(F)F)cc2)c1`, for which the growth in assay [1] is 73%; in [2] it was 86.2%; in [3], 39.7%; in assay [4], 92.9%; in assay [5], 8.78% (active); in assay [6] it was 111%. Further, the growth is 77.4% in assay [7]; 62.8% in assay [8]; 30.4% in assay [9]; 60.1% in [10]; 69.9% in assay [11]; 77.5% in [12]. In addition, the growth was 74.9% in [13]; 71.2% in assay [14]; 59.1% in assay [15]; 16.1% in [16]; 99.9% in [17]; 88% in [18].

Take `COc1cc(C(=O)/C=C/c2c(-c3cccs3)nc3sc(C)cn23)cc(OC)c1OC`: the growth in assay [1] is 4.77% (active); in [2], 2.15% (active); in assay [3], 0.3% (active); in assay [4], 56.9%; in [5], 14.3%; in assay [6], 12.4%. For the same compound, the growth in assay [7] was 9.6% (active); in [8] it was -8.57% (active); in [9], -16.2% (active); in assay [10], -35.4% (active); in [11], 3.31% (active); in assay [12], -0.944% (active). Besides, the growth in [13] was -15.1% (active); in assay [14], 6.94% (active); in assay [15], 1.13% (active); in assay [16] it was 2.71% (active); in assay [17], 20.2%; in [18], -8.4% (active).

In the case of `CCCCC/C=C/CCC(=O)N[C@H]1[C@H](Oc2c3cc4cc2Oc2ccc(cc2Cl)[C@@H](O[C@@H]2O[C@H](CO)[C@@H](O)[C@H](O)[C@H]2NC(C)=O)[C@@H]2NC(=O)[C@H](NC(=O)[C@@H]4NC(=O)[C@H]4NC(=O)[C@@H](Cc5ccc(c(Cl)c5)O3)NC(=O)[C@@H](N)c3ccc(O)c(c3)Oc3cc(O)cc4c3)c3ccc(O)c(c3)-c3c(O[C@H]4O[C@H](CO)[C@@H](O)[C@H](O)[C@@H]4O)cc(O)cc3[C@H](C(=O)O)NC2=O)O[C@H](CO)[C@H](O)[C@@H]1O`, the growth in assay [1] was 95.5%; in [2], 120%; in [3] it was 101%; in [4], 114%; in [5] it was 110%; in assay [6], 111%. The growth in assay [7] is 101%; in [8], 104%; in assay [9] it was 50.1%; in assay [10] it was 96.5%; in assay [11] it was 119%; in [12], 107%. Besides, the growth in assay [13] was 100%; in [14], 102%; in [15] it was 98.5%; in assay [16], 101%; in assay [17], 101%; in assay [18], 111%.

Take `CC1=NN(c2cccc(Cl)c2)C(=O)/C1=C\C=C\c1ccccc1`: the growth in assay [1] was 10.6%; in assay [2], 15.4%; in [3], 0.373% (active); in assay [4], 144%; in [5], -10.4% (active); in assay [6] it was 39.4%. Further, the growth in [7] was 45.5%; in [8], 104%; in [9] it was 133%; in assay [10] it was -17.5% (active); in [11], 36.7%; in assay [12], 78.4%. For the same compound, the growth in [13] is 13.6%; in assay [14], 1.26% (active); in [15] it was 10.9%; in assay [16], -89.2% (active); in [17] it was 30.9%; in [18] it was 16.1%.

In the case of `Cc1cc(C(=O)Nc2cc(Nc3ncccc3-c3ncnc4nc[nH]c34)ccc2F)cc(C(C)(C)C#N)c1`, the growth in assay [1] was 32.1%; in assay [2] it was 24%; in assay [3] it was 39.9%; in [4], 30.3%; in assay [5], 53.2%; in assay [6] it was 87%. Moreover, the growth was 3.72% (active) in assay [7]; 52.1% in assay [8]; 44.6% in assay [9]; 49.9% in assay [10]; 47% in assay [11]; 54.5% in [12]. For the same compound, the growth in assay [13] is 33.2%; in [14] it was 34.3%; in assay [15] it was 62.4%; in assay [16] it was 14.1%; in [17], 35.3%; in assay [18] it was 35.9%.

As for `CCN1C(=O)N(CC)C2C1NN=c1s/c(=C3\C(=O)N(C)c4ccccc43)c(=O)n12` (centres undefined), the growth in [1] was 19.3%; in [2], 62.1%; in assay [3], 37.6%; in assay [4], 48.9%; in assay [5], 52%; in assay [6], 72.5%. The growth in assay [7] is 37.4%; in [8] it was -14.1% (active); in [9] it was 14.2%; in [10] it was 9.37% (active); in assay [11], 18.5%; in [12], 55.8%. In addition, the growth in assay [13] is -34.4% (active); in assay [14], 28.3%; in assay [15], 24.9%; in [16], 8.97% (active); in [17] it was 22.1%; in assay [18], 20.9%.

Turning to `CCOC(=O)c1ccc2c(c1)c1c(C)c3cnccc3c(C)c1n2C`, the growth in assay [1] is 14.9%; in assay [2], -29.7% (active); in [3] it was -21.5% (active); in assay [4] it was -46.7% (active); in [5] it was -14.8% (active); in assay [6], -21.4% (active). In addition, the growth in [7] is -62.7% (active); in [8], -47.5% (active); in assay [9], -27.6% (active); in assay [10], -33.1% (active); in assay [11], -23.1% (active); in assay [12] it was -54% (active). Also, the growth is -65.8% (active) in [13]; -7.3% (active) in assay [14]; -28.9% (active) in [15]; -85.2% (active) in [16]; -70.7% (active) in [17]; -7.02% (active) in assay [18].

Regarding `CC(C)(C#N)c1cc(C(=O)Nc2cc(Nc3ncccc3-c3ncnc4nc[nH]c34)ccc2F)cc(C(F)(F)F)c1`, the growth in assay [1] is 52.4%; in assay [2] it was 40.6%; in assay [3] it was 49.5%; in assay [4], 32.1%; in assay [5] it was 46.6%; in assay [6], 91.1%. Further, the growth in assay [7] is 8.69% (active); in [8], 70.1%; in [9], 30.9%; in assay [10] it was 52.2%; in assay [11], 52%; in assay [12], 71%. Moreover, the growth was 29.5% in assay [13]; 37.5% in assay [14]; 57.4% in [15]; 15.4% in assay [16]; 41.8% in assay [17]; 43.7% in assay [18].
